# Experiments:
# Settings in all cases: concentration: 1 μM,replicates: in singlicate; n = 1
# [1] = tested on: DYRK1B
# [2] = tested on: DYRK2
# [3] = tested on: EGFR
# [4] = tested on: EIF2AK1
# [5] = tested on: EPHA1
# [6] = tested on: EPHA2
# [7] = tested on: EPHA3
# [8] = tested on: EPHA4
# [9] = tested on: EPHA5
# [10] = tested on: EPHA6
# 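Note: KINOMEscan kinase panel screen.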
Structure (SMILES),%Inh [1],%Inh [2],%Inh [3],%Inh [4],%Inh [5],%Inh [6],%Inh [7],%Inh [8],%Inh [9],%Inh [10]
C[C@@H]1CCN(C(=O)N2CCCC2)C[C@@H]1N(C)c1ncnc2[nH]ccc12,0%,0%,0%,23%,1%,0%,0%,16%,8%,20%
c1ccc(Oc2ccc(Nc3ccnc4ccc(-c5ccccn5)cc34)cc2)cc1 [GW407034],0%,0%,82%,0%,31%,13%,0%,7%,90.6%,2%
NC(=O)Nc1sc(-c2ccc(F)cc2)cc1C(N)=O [GW789449],52%,25%,23%,0%,60%,25%,0%,14%,7%,11%
Cn1ccc2ncnc(Oc3ccc(NC(=O)Nc4cnn(C(C)(C)C)c4)c(Cl)c3)c21,62%,6%,25%,0%,0%,22%,54%,23%,18%,89%
Cc1cccc2c(-c3ccncc3)c(-c3ccc(F)cc3)nn12.Cl [GW461487],0%,10%,19%,0%,3%,5%,0%,0%,0%,6%
Nc1nccc(-c2ccc3c(N)n[nH]c3c2)n1 [GSK1034945],75%,93.1%,24%,4%,11%,0%,0%,0%,0%,0%
CCn1c(-c2nonc2N)nc2cncc(Br)c21 [SB-738004],29%,73%,15%,0%,0%,41%,29%,16%,0%,4%
CC(C(=O)NC1CCN(c2ccnc(Nc3ccc(F)cc3)n2)C1)c1ccc(Cl)cc1 (centres unmarked) [GSK1379713],12%,10%,28%,0%,0%,14%,0%,0%,0%,0%
Cc1n[nH]c2cc(Nc3ccnc(Nc4cccc(CN5CCOCC5)c4)n3)ccc12 [GW682569],4%,25%,22%,0%,52%,14%,25%,17%,0%,17%
O=C(NCC1CC1)c1ccc(-c2cc(C(=O)NC3CC3)ccc2F)cc1 [GW810445],24%,0%,15%,0%,0%,0%,10%,0%,0%,0%
CC(C)c1nc(-c2cccc(NS(=O)(=O)c3ccccc3)c2)c(-c2ccnc(Nc3ccc4c(c3)CN(C)CC4)n2)s1 [GSK1649598],20%,23%,84%,95.1%,93.2%,33%,44%,21%,0%,66%
Cc1ccc(Nc2ccnc(Nc3ccc4c(c3)CS(=O)(=O)C4)n2)cc1O.Cl [GW579362],48%,88%,55%,17%,91.3%,83%,78%,53%,32%,53%
COc1cc2ncn(-c3cc(OCC4CCCCC4)c(C(N)=O)s3)c2cc1OC [GSK204559],11%,33%,38%,1%,3%,4%,14%,10%,0%,11%
Cn1ccc2ncnc(Oc3ccc(NC(=O)Nc4cccc(C(F)(F)F)c4)c(Cl)c3)c21,49%,0%,5%,0%,54%,94.5%,97.6%,88%,84%,99.7%
Cl.Nc1n[nH]c2cc(-c3ccccn3)ccc12 [GSK2189892],10%,22%,38%,0%,7%,23%,0%,1%,0%,0%
CC(=O)Nc1ccc(-c2cc3ncnc(SCC(=O)O)c3s2)cc1,22%,39%,2%,0%,28%,0%,0%,19%,7%,22%
COc1cc2nccc(Nc3ccc(Oc4ccccc4)cc3)c2cc1OC.Cl [GI261656],18%,9%,88%,0%,0%,5%,0%,0%,0%,0%

# — paper PMC5540273 (PLoS ONE, 2017)
